Each structure is given as a SMILES string. Several values for one entry are separate records, joined by “and”; a condition that tells them apart may be missing. Identical values can stand only once. For part of these data: Potency and affinity values are given separately. Where a structure was tested more than once in an assay, its records may differ in their call. Activity calls are given as the source filed them. Unless noted, the rule behind the calls is not given here.

A word on the inhibition: it is the drop in the measured response relative to a control, in per cent.

The nature of assay [1]: antimalarial activity against Dd2 strain (AID 2302;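 active = growth inhibition above 50% at the single 2 µM test dose, taken to imply half-maximal potency below 2 µM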;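 note: 0% = DMSO untreated growth and 100% = chloroquine plus artemisinin killed control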). The following applies: P. falciparum Dd2 in RBCs, LDH growth readout, 72 h; at 2 µM; stronger effect = higher value.
Assay [2] in a line: human hepatoma cell viability loss – ATP luminescence, cytotoxicity control for P. falciparum antimalarial project, primary screen (AID 2303;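 active = inhibition above 50%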;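 note: 0% = DMSO wells and 100% = digitonin-killed cells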). Particulars: HepG2 viability, 24-48 h, at 10 µM, stronger effect = higher value.
Assay [3] has as its target L-lactate dehydrogenase (Plasmodium falciparum (isolate CDC / Honduras)) (UniProt Q27743). The assay can be described thus: PfLDH activity inhibition – cell lysate, 3D7 strain, counter-screen for P. falciparum growth inhibition project (AID 2304).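 Note: 0% = vehicle and 100% = reference inhibitor.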 Particulars: P. falciparum 3D7 crude extract, LDH APAD/NBT absorbance; at 2 µM; stronger effect = higher value. (In general: Counterscreens check selectivity or assay interference.)

Assay [4] is described as follows: inhibition of 3D7 malaria parasite growth – strain 3D7 (AID 2306).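 Note: 0% = DMSO wells and 100% = chloroquine plus artemisinin control wells.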 Particulars: P. falciparum 3D7 erythrocytic growth, LDH absorbance, 72 h; at 2 µM; stronger effect = higher value.
The target in assay [5] is Calcium-dependent protein kinase 1 (Plasmodium falciparum (isolate 3D7)) (UniProt P62344). The experiment in a line: PfCDPK1 kinase inhibitors, biochemical, TCAMS library (AID 1159585; cut-off not given, nearly all actives have IC50 up to about 0.98 µM;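 note: inhibitors leave more ATP so luminescence rises with inhibition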). Particulars: recombinant PfCDPK1, Kinase-Glo ATP depletion luminescence.
Sequence of Calcium-dependent protein kinase 1 (Plasmodium falciparum (isolate 3D7)) (P62344 whole entry, looked up): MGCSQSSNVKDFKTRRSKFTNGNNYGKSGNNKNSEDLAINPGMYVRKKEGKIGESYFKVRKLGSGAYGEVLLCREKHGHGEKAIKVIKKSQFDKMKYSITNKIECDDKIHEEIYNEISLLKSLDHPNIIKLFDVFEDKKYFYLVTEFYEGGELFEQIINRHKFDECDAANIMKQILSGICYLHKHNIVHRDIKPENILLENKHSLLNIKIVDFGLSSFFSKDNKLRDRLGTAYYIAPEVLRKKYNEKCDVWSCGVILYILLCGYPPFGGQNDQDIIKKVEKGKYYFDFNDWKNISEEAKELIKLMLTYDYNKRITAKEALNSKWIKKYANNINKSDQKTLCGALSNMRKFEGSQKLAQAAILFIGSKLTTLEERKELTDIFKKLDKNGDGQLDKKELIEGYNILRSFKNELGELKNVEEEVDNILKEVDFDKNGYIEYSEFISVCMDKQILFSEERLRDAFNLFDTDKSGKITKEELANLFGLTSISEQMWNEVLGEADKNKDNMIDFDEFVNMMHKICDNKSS
The target in assay [6] is Plasmodium falciparum protein kinase 6 (PK6, PF3D7_1337100) (UniProt Q8IDW1). The assay can be described thus: PfPK6 kinase inhibitors, biochemical, TCAMS library (AID 1159586). Particulars: recombinant PfPK6, Kinase-Glo ATP depletion luminescence.
Sequence of Plasmodium falciparum protein kinase 6 (PK6, PF3D7_1337100) (Q8IDW1 1-305): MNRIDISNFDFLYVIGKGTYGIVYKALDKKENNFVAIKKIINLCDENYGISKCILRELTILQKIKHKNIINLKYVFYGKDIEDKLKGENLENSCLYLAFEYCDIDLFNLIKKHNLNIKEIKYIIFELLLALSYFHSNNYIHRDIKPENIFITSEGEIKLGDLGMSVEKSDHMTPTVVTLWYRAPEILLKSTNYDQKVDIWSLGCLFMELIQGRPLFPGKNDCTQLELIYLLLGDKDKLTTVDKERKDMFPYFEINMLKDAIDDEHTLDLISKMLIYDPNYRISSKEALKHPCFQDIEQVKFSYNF
For assay [7], the target named is Protein kinase 7 (PK7), Plasmodium falciparum 3D7 (PF3D7_0213400) (UniProt Q7YTF7). The assay can be described thus: inhibition of Plasmodium PK7 catalytic activity – biochemical, TCAMS antimalarial set, Kinase-Glo luminescence (AID 1159587). Particulars: recombinant PfPK7, Kinase-Glo ATP depletion luminescence. A general note: Kinase-Glo measures the ATP left after a reaction by luminescence.
Sequence of Protein kinase 7 (PK7), Plasmodium falciparum 3D7 (PF3D7_0213400) (Q7YTF7 1-343): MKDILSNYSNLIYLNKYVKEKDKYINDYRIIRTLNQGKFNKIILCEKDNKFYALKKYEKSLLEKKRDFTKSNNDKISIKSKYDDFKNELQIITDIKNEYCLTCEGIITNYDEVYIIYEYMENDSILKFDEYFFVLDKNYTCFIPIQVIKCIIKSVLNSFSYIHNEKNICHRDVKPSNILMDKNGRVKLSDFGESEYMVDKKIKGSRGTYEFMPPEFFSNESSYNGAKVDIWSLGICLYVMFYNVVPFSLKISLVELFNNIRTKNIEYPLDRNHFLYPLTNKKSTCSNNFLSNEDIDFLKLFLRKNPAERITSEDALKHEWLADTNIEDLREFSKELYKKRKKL

For assay [8], the target named is Calcium-dependent protein kinase 4 (Plasmodium falciparum (isolate 3D7)) (UniProt Q8IBS5). The assay can be described thus: PfCDPK4 kinase inhibitors, biochemical, TCAMS library (AID 1159588; cut-off not given, nearly all actives have IC50 up to about 0.91 µM). Particulars: recombinant PfCDPK4, Kinase-Glo ATP depletion luminescence.
Sequence of Calcium-dependent protein kinase 4 (Plasmodium falciparum (isolate 3D7)) (Q8IBS5 whole entry, looked up): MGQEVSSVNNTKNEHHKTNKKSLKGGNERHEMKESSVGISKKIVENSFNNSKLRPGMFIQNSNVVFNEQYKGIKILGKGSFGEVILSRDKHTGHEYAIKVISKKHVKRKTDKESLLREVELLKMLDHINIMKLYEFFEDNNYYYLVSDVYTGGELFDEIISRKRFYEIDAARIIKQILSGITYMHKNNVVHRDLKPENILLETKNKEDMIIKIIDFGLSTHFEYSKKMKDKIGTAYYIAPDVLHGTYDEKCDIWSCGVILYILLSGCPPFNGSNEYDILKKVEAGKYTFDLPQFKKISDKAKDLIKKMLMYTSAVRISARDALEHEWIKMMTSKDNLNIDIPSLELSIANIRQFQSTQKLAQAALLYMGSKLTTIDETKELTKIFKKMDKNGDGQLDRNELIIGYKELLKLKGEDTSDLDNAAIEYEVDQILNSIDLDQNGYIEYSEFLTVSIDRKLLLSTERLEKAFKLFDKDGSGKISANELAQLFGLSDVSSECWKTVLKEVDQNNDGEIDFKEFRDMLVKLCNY

Sequence of L-lactate dehydrogenase (Plasmodium falciparum (isolate CDC / Honduras)) (Q27743 whole entry, looked up): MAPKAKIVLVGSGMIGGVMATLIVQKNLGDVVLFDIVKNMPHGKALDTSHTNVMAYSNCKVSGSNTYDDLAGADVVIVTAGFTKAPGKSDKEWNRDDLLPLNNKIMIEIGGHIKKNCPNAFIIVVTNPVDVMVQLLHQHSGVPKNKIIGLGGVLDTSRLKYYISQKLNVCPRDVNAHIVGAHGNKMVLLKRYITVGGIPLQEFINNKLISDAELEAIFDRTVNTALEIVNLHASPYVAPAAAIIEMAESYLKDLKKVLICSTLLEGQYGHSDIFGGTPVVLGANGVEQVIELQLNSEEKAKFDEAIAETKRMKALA

For `CCCCNC(c1ccc(Cl)cc1)C(O)c1ccc(Cl)cc1` (centres undefined), the values for the growth inhibition in assay [1] and in assay [4] were 98% (active) and 99% (active), respectively. Besides, the inhibition in assay [2] is 13% (inactive); in assay [3], 4% (inactive). Also, the result in assay [5], in assay [6], in assay [7] and in assay [8] was inactive.
As to `COC(=O)c1ccc(CC(C)NCC(O)c2cccc(C(F)(F)F)c2)c(OC)c1` (centres undefined), the growth inhibition in assay [1] was 98% (active); in assay [4], 100% (active). Moreover, the values for the inhibition in assay [2] and in assay [3] were 5% (inactive) and 7% (inactive), respectively. Besides, the result in assay [5], in assay [6], in assay [7] and in assay [8] was inactive.
As to `FC(F)(F)c1ccc(NC(=S)NC2CCC(CN3CCC(c4c[nH]c5ccccc45)CC3)CC2)cc1` (centres undefined), the growth inhibition was 99% (active) and 100% (active) in assay [1]; 100% (active) and 101% (active) in assay [4]. Further, the inhibition is 65% (active) and 92% (active) in assay [2]; 2% (inactive) and -1% (inactive) in assay [3]. Moreover, the result in assay [5], in assay [6], in assay [7] and in assay [8] was inactive.
On to `CCCc1c(C(=O)NC2CCC(CN3CCC(c4c[nH]c5ccccc45)CC3)CC2)cnn1-c1ccccc1` (centres undefined), for which the growth inhibition in assay [1] is 7% (inactive); in assay [4], 92% (active). Also, the inhibition was 33% (inactive) in assay [2] and -1% (inactive) in assay [3]. The result in assay [5], in assay [6], in assay [7] and in assay [8] was inactive.
In the case of `CC(Cc1ccc(OCCCCOc2ccccc2)cc1)NCCCn1ccnc1` (centres undefined), the growth inhibition in assay [1] and in assay [4] was 101% (active) each time. For the same compound, the inhibition is 100% (active) in assay [2] and 0% (inactive) in assay [3]. Further, the outcome in assay [5], in assay [6], in assay [7] and in assay [8] was inactive.
Turning to `Cc1ccc(-n2nc(C)c3c2NC(=O)CSC3c2ccsc2)cc1` (centres undefined), the values for the growth inhibition in assay [1] and in assay [4] were 11% (inactive) and 97% (active), respectively. In addition, the figures for the inhibition in assay [2] and in assay [3] were -14% (inactive) and 2% (inactive), respectively. The outcome in assay [5], in assay [6], in assay [7] and in assay [8] was inactive.
With `CS(=O)(=O)Nc1ccc2c(C3CCN(CC4CCN(C(=O)/C=C/c5ccc(Cl)c(Cl)c5)CC4)CC3)c[nH]c2c1`, the results for the growth inhibition in assay [1] and in assay [4] were 70% (active) and 99% (active), respectively. Moreover, the inhibition in assay [2] is 28% (inactive); in assay [3], -3% (inactive). The outcome in assay [5], in assay [6], in assay [7] and in assay [8] was inactive.
Turning to `O=C(NC1CCC(CN2CCC(c3c[nH]c4ccccc34)CC2)CC1)c1cc(-c2ccccc2Cl)oc1C(F)(F)F` (centres undefined), the growth inhibition in assay [1] is 7% (inactive); in assay [4] it was 99% (active). Moreover, the results for the inhibition in assay [2] and in assay [3] were 24% (inactive) and 4% (inactive), respectively. For the same compound, the result in assay [5], in assay [6], in assay [7] and in assay [8] was inactive.
In the case of `O=C(NCCCCN1CCC(c2ccc3c(c2OCCO)CCCC3)CC1)c1sc(-c2ccc(C(F)(F)F)cc2)nc1CO`, the growth inhibition in assay [1] was 20% (inactive); in assay [4], 95% (active). Moreover, the inhibition in assay [2] was 37% (inactive); in assay [3], -6% (inactive). Also, the result in assay [5], in assay [6], in assay [7] and in assay [8] was inactive.
In the case of `NCC(=O)c1cc2c(cc1N)OCCO2`, the growth inhibition in assay [1] was 42% (inactive); in assay [4], 89% (active). For the same compound, the inhibition in assay [2] was 64% (active); in assay [3], 0% (inactive). The outcome in assay [5], in assay [6], in assay [7] and in assay [8] was inactive.
As to `Cc1[nH]c2ccccc2c1C1=CCN(CCCCC2(C)C(=O)Nc3ccccc32)CC1` (centres undefined), the growth inhibition in assay [1] is 89% (active); in assay [4], 94% (active). For the same compound, the inhibition in assay [2] is 8% (inactive); in assay [3], -4% (inactive). Besides, the result in assay [5], in assay [6], in assay [7] and in assay [8] was inactive.
As to `NCc1ccc(-c2ccccc2CN(C(=O)Nc2ccccc2)C2CCN(Cc3ccccc3)CC2)cc1`, the growth inhibition in assay [1] was 35% (inactive); in assay [4], 100% (active). The results for the inhibition in assay [2] and in assay [3] were 36% (inactive) and 3% (inactive), respectively. Moreover, the outcome in assay [5], in assay [6], in assay [7] and in assay [8] was inactive.
Regarding `O=C(c1cc(C(F)(F)F)cc(C(F)(F)F)c1)N1CC[C@H](CCN2CCC3(CC2)C(=O)NCN3c2ccccc2)C[C@H]1Cc1ccc(Cl)c(Cl)c1`, the values for the growth inhibition in assay [1] and in assay [4] were 77% (active) and 100% (active), respectively. Moreover, the inhibition in assay [2] is 19% (inactive); in assay [3], -4% (inactive). For the same compound, the result in assay [5], in assay [6], in assay [7] and in assay [8] was inactive.
As to `CC(=O)Nc1ccc2[nH]cc(C3CCN(CC4CCN(C(=O)/C=C/c5ccc(Cl)c(Cl)c5)CC4)CC3)c2c1`, the growth inhibition is 41% (inactive) in assay [1] and 96% (active) in assay [4]. Moreover, the inhibition was 10% (inactive) in assay [2] and -1% (inactive) in assay [3]. Further, the outcome in assay [5], in assay [6], in assay [7] and in assay [8] was inactive.
For `O=C(/C=C/c1ccc(Cl)c(Cl)c1)NC1CCC(CN2CCC(c3c[nH]c4cc(C(F)(F)F)ccc34)CC2)CC1` (centres undefined), the growth inhibition was 38% (inactive) and 85% (active) in assay [1]; 98% (active) and 102% (active) in assay [4]. For the same compound, the inhibition in assay [2] was 11% (inactive) and 40% (inactive); in assay [3], 1% (inactive) and 6% (inactive). Besides, the result in assay [5], in assay [6], in assay [7] and in assay [8] was inactive.
For the compound `Cc1[nH]c2ccccc2c1C1=CCN(CCCCCC23CCCc4cccc(c42)NC3=O)CC1` (centres undefined), the growth inhibition was 91% (active) in assay [1] and 94% (active) in assay [4]. Also, the inhibition in assay [2] was 11% (inactive); in assay [3], 5% (inactive). Besides, the result in assay [5], in assay [6], in assay [7] and in assay [8] was inactive.
Consider `Cn1nc(-c2ccc(S(=O)(=O)NC3CCC(CN4CCC(c5c[nH]c6ccccc56)CC4)CC3)s2)cc1C(F)(F)F` (centres undefined), for which the growth inhibition in assay [1] is 29% (inactive) and 24% (inactive); in assay [4] it was 98% (active) and 96% (active). Moreover, the inhibition is 35% (inactive) and 38% (inactive) in assay [2]; -2% (inactive) and 9% (inactive) in assay [3]. Also, the outcome in assay [5], in assay [6], in assay [7] and in assay [8] was inactive.
As for `COc1ccc(CN2CCN(CCOC(c3ccccc3)c3ccc(Cl)cc3)CC2)c(O)c1` (centres undefined), the growth inhibition in assay [1] was 98% (active); in assay [4], 99% (active). In addition, the inhibition in assay [2] was 12% (inactive); in assay [3], 0% (inactive). Moreover, the outcome in assay [5], in assay [6], in assay [7] and in assay [8] was inactive.

Source of the values: PubChem BioAssay.
